The whole screen tested about 260,000 compounds, of which about 1,500 (0.58%) were called active. Inconclusive results (about 5%) are left out.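 How the source made its calls: active means inhibition above a set limit at one or more doses, reproduced on every date tested; inconclusive means results disagree between test dates, or hit never tested in dose response; inactive means the rest.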 Only a sample is shown. Entries with a potency or affinity are not part of this list.

Usually inhibition stands for the relative decrease from the control value, in per cent.

The target in this test is Virion infectivity factor (Human immunodeficiency virus type 1 group M subtype B (isolate BH10)) + Virion infectivity factor (Human immunodeficiency virus type 1 group M subtype B (isolate BRU/LAI)) + Virion infectivity factor (Human immunodeficiency virus type 1 group M subtype B (isolate PCV12)) + Virion infectivity factor (Human immunodeficiency virus type 1 group M subtype B (isolate HXB2)) + DNA dC->dU-editing enzyme APOBEC-3G (Homo sapiens) (UniProt P69720+P69721+P69722+P69723+Q9HC16). The experiment in a line: HIV-1 Vif–A3G interaction blockers – biochemical, TR-FRET, GST-Vif 1-94, biotin-A3G peptide, dose response retest, primary screen (AID 1117319).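 Further: Vif residues 1-94 fused to GST binding biotinylated APOBEC3G peptide 110-148; 0% = full assay without inhibitor and 100% = GST in place of GST-Vif.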 To be noted: TR-FRET GST-Vif / biotin-A3G peptide binding; active compounds read high. Background: In TR-FRET formats the signal depends on donor and acceptor labels being close together.
For the compound `COc1ccccc1NC(=O)CSc1nnc(CC(=O)Nc2ccccc2C)n1C`, the inhibition is -12.1% (inactive). As to `CCOc1cccc(N2C(=O)CC(N3CCN(c4nc5ccccc5s4)CC3)C2=O)c1` (stereo unspecified), the inhibition was -1.33% (inactive). As to `Clc1cccc(/C=N\Nc2nccs2)c1`, the inhibition was -1.1% (inactive). With `O=C(N/N=C/c1ccc(O)c([N+](=O)[O-])c1)c1ccncc1`, the inhibition was -22.5% (inactive). Regarding `COc1ccc(C(=O)NCc2ccncc2)cc1OC`, the inhibition was 24.8% (inactive). Turning to `O=C(O)c1cc(N=Nc2c(O)[nH]c3ccc([N+](=O)[O-])cc23)ccc1Cl`, the inhibition is 10% (inactive). In the case of `Cc1onc(-c2c(Cl)cccc2Cl)c1NC(=O)NNc1c(Cl)cncc1Cl`, the inhibition was -3.28% (inactive).

Regarding `CCOC=C1SC(=S)N(c2ccccc2OC)C1=O`, the inhibition is -1.46% (inactive). As for `COc1ccccc1NC(=S)N1CCCCCC1`, the inhibition is -0.41% (inactive). In the case of `CCc1ccc(CCC(=O)Nc2ccc(S(N)(=O)=O)cc2)o1`, the inhibition was 68.2% (inactive). To `CC(=O)Nc1ccc(NC(=O)CCc2ccc(C)o2)cc1` belongs 3.07% (inactive); to `O=C(COC(=O)COc1cccc(Br)c1)NCc1ccc2c(c1)OCO2`, -4.12% (inactive). Consider `CCOc1ncccc1C(=O)OCC(=O)c1c(N)n(C)c(=O)n(C)c1=O`, for which the inhibition was -0.62% (inactive). Consider `CCN(CC(=O)Nc1c(F)cccc1F)C(=O)c1c(-c2ccccc2Cl)noc1C`, for which the inhibition was 10.1% (inactive). In the case of `C=CCn1c(COc2ccc(Cl)cc2)nnc1SCc1ccc(C#N)cc1`, the inhibition was -5.86% (inactive). Under `CCc1c(C)[nH]c2ccccc2c1=O` stands 22.4% (inactive).

For `Cc1[nH]c2ccccc2c1-c1nc2ccccc2[nH]1`, the inhibition was 24.1% (inactive).

With `CCOc1ccc(CCNC(=O)CS(=O)Cc2nc(-c3ccc(C)cc3)oc2C)cc1` (stereo unspecified), the inhibition was 5.23% (inactive).

For the compound `COc1ccc(N2CCN(Cc3cc(=O)oc4cc(C)c(Cl)c(C)c34)CC2)cc1`, the inhibition was 4.75% (inactive).

As to `O=C(NCCc1ccccc1)C1CCN(S(=O)(=O)c2cccc3nonc23)CC1`, the inhibition is -0.8% (inactive). Regarding `O=C(NCCN1CCN(c2ccccc2)CC1)C1CCN(S(=O)(=O)c2cccc3nsnc23)CC1`, the inhibition is -4.91% (inactive). Under `Cc1cc(=O)[nH]c(SCCCOc2ccccc2Cl)n1` stands -1.03% (inactive). With `CCSc1n[nH]c2nc3c(c(=O)n12)C1(CCCCC1)Cc1ccccc1-3`, the inhibition was -15.1% (inactive).

In the case of `CCN(CC)C(=O)CSc1nnc(-c2ccccn2)n1-c1ccccc1OC`, the inhibition is -5.38% (inactive). For the compound `Oc1c(Br)cc(Cl)cc1C=Nc1ccc(N2CCOCC2)cc1`, the inhibition was 29.3% (inactive). For the compound `O=[N+]([O-])c1cc(Cc2ccccc2)cc(C=Nc2ccc(N3CCOCC3)cc2)c1O`, the inhibition was 23.6% (inactive).

For `COc1cccc(C(=O)Nc2ccc(NC(=O)c3ccco3)c(Cl)c2)c1`, the inhibition was -3.2% (inactive). For the compound `Cc1ccc(-c2cc(C(F)(F)F)n3nc(C(=O)Nc4ccon4)cc3n2)cc1C`, the inhibition is 10.8% (inactive). Turning to `COc1ccc(/C=N/NC(=O)Cn2ccnc2C)cc1OC`, the inhibition was -2.05% (inactive). Take `Cc1nccn1CC(=O)N/N=C/c1cccc(O)c1`: the inhibition was 2.96% (inactive). As for `CNC(=O)C(=O)N/N=C/c1ccc(Br)cc1`, the inhibition was 17.2% (inactive). With `COc1ccc(NC(=O)COc2ccccc2Cl)cc1S(=O)(=O)N1CCCCC1`, the inhibition is 11.7% (inactive).

With `O=C(CNS(=O)(=O)c1ccccc1Br)OCC(=O)N1CCc2ccccc21`, the inhibition was 4.27% (inactive). In the case of `Cc1onc(-c2c(F)cccc2Cl)c1C(=O)N1CCOC12CCCCC2`, the inhibition is -10.5% (inactive).

For `Nc1ccc(S(=O)(=O)c2ccc(N)cc2)cc1`, the inhibition is -4.69% (inactive). As for `Nc1ccc(S(=O)(=O)c2cccc(N)c2)cc1`, the inhibition is 0.36% (inactive).

For the compound `COc1ccc(-c2csc3nc(C)nc(N4CCN(C(C)=O)CC4)c23)cc1OC`, the inhibition was -6.79% (inactive). In the case of `COc1cc(S(=O)(=O)NC2CCCCC2)ccc1F`, the inhibition is -3.56% (inactive). As to `COc1ccc(C2c3c(-c4ccccc4O)n[nH]c3C(=O)N2Cc2ccco2)cc1OC` (stereo unspecified), the inhibition is -4.89% (inactive). Under `CC(C)[C@@H]1N[C@]2(C(=O)Nc3ccccc32)[C@@H]2C(=O)N(c3cccc(C(F)(F)F)c3)C(=O)[C@@H]21` stands 7.45% (inactive); under `NC(=O)C[C@@H]1N[C@]2(C(=O)Nc3ccccc32)[C@@H]2C(=O)N(C3CCCCC3)C(=O)[C@H]12`, 6.65% (inactive). As to `C=CCNC(=S)N/N=C/c1ccc(N(CC)Cc2ccccc2)cc1`, the inhibition was -8.07% (inactive). Turning to `CCOC(=O)c1cc(-c2cccc(C(F)(F)F)c2)nc2nc(SC)[nH]c(=O)c12`, the inhibition is -8.37% (inactive).

Consider `O=C(Nc1ccnn1C1CCN(Cc2ccc(C#CCCO)cc2)CC1)c1cccc(F)c1`, for which the inhibition was 4.84% (inactive). Take `CCS(=O)(=O)Nc1ccc(NC(C)=O)cc1`: the inhibition was 10.1% (inactive). Consider `CNC(=O)CSc1nnc(-c2ccccc2)n1C`, for which the inhibition is -0.87% (inactive). To `Cc1oc(-c2cccc(Cl)c2)nc1CN1CCC(C(=O)N2CCN(c3ccccn3)CC2)CC1` belongs 6.2% (inactive).

As for `CCc1ccc(-c2nc(CN3CCC(C(=O)N4CCN(c5ccccn5)CC4)CC3)c(C)o2)cc1`, the inhibition was -7.35% (inactive).

With `CCOc1ccc2nc(NC(=O)C3CCCN(S(=O)(=O)c4c(C)noc4C)C3)sc2c1` (stereo unspecified), the inhibition is -3.03% (inactive). For `Cc1cc(NC(=O)c2ccc(Cl)cc2)c(C)cc1O`, the inhibition was -1.13% (inactive). With `Cc1cc(C(c2ccc(O)cc2)c2cc(C)c(O)cc2C)c(C)cc1O`, the inhibition is 1.89% (inactive). `CCOC(=O)c1c(S(=O)(=O)NCC2CCN(Cc3cccc(F)c3)CC2)c(C)n(C)c1C`: the inhibition is -4.42% (inactive).

On to `O=C(CCN1C(=O)/C(=C/c2ccccc2Cl)SC1=S)NC1=NCCS1`, for which the inhibition is 9.65% (inactive).

`O=C(CCN1C(=O)S/C(=C\c2cccs2)C1=O)NC1=NCCS1`: the inhibition is 25.6% (inactive). For the compound `CCC1(c2ccc(F)cc2)NC(=O)N(CC(=O)NCc2ccc(C)cc2)C1=O` (stereo unspecified), the inhibition was -8.4% (inactive). `COc1cccc(C(=O)N2CCN(C(=O)Cc3ccccc3)CC2)c1`: the inhibition was -2.27% (inactive). To `CC1=NN(c2ccccc2)C(=O)/C1=C\c1cc(C)n(C)c1C` belongs 6.69% (inactive); to `Cc1ccc(Cn2nnc3c(=O)n(CC(=O)NCc4ccco4)cnc32)cc1`, 16.3% (inactive). Regarding `O=C(Cn1cnc2c(nnn2Cc2ccccc2)c1=O)NCc1ccco1`, the inhibition was -2% (inactive). `NS(=O)(=O)c1ccc(N/N=C/c2ccccc2C(=O)O)c([N+](=O)[O-])c1`: the inhibition is -3.72% (inactive). Under `O=[N+]([O-])c1ccc(NCCCO)c(S(=O)(=O)N2CCOCC2)c1` stands -0.32% (inactive); under `CC(O)CNc1ccc([N+](=O)[O-])cc1S(=O)(=O)N1CCOCC1` (stereo unspecified), 6.02% (inactive); under `NS(=O)(=O)c1ccc(N/N=C/c2ccc(O)cc2O)c([N+](=O)[O-])c1`, -13.8% (inactive). For the compound `O=C(CCNS(=O)(=O)c1ccc(Br)cc1)N1CCN(c2ccccc2O)CC1`, the inhibition is 0.32% (inactive). As for `Cc1ccc(OCCOCCN2CCN(C)CC2)c([N+](=O)[O-])c1`, the inhibition is 6.13% (inactive). As to `CCOC(=O)C1CCN(c2c(NCc3ccc(C(=O)NC4CCCC4)cc3)c(=O)c2=O)CC1`, the inhibition was 0.11% (inactive). As for `COc1ccc(Cc2c(O)nc(SCC(=O)N3CCCCCC3)[nH]c2=O)cc1`, the inhibition was -4.82% (inactive). To `O=C(/C=C/c1cccs1)Nc1cccc(NC(=O)/C=C/c2cccs2)n1` belongs 13.7% (inactive). Under `Cc1cccc(NC(=O)/C=C/c2cccs2)n1` stands 4.61% (inactive); under `Cc1nn(-c2ccc(Cl)cn2)c2c1C(=O)CC(C)(C)C2Br` (stereo unspecified), -0.39% (inactive); under `CO[C@@]12[C@@H]3N[C@@H]3CN1C1=C(C(=O)C(N)=C(C)C1=O)[C@@H]2COC(N)=O`, 5.83% (inactive).

As for `[O-][n+]1c2ccc3nonc3c2nn1-c1ccccc1Cl`, the inhibition was -0.31% (inactive). To `O=C(CSc1ccc(-c2ccccn2)nn1)Nc1nccs1` belongs -5.9% (inactive); to `CCOCCCNC(=O)c1cccc(NC(=O)C2=C(C)OCCS2)c1`, -0.24% (inactive).

As to `COc1ccc([N+](=O)[O-])cc1NC(=O)COC(=O)Cc1cc(OC)c(OC)c(OC)c1`, the inhibition was -5.64% (inactive).

On to `COc1cc(CC(=O)OCC(=O)Nc2ccc([N+](=O)[O-])cc2)cc(OC)c1OC`, for which the inhibition was 31.8% (inactive). For the compound `Cc1csc(SCC(=O)NC2CCS(=O)(=O)C2)n1` (stereo unspecified), the inhibition is -3.32% (inactive). Turning to `COc1cccc(NC(=O)CN2C(=O)COc3ccc(S(=O)(=O)N4CCOCC4)cc32)c1`, the inhibition was 0% (inactive).

`CCOC(=O)c1cccc(NC(=O)c2ccc(-n3cnnn3)cc2)c1`: the inhibition is -5.14% (inactive).

Turning to `CC(=O)c1ccc(NC(=O)c2ccc(-n3cnnn3)cc2)cc1`, the inhibition was -12.9% (inactive). In the case of `COc1ccc(NC(=O)CCc2ccccc2)cc1S(=O)(=O)N1CCCCC1`, the inhibition is 2.14% (inactive). On to `O=C(Nc1nc2ccccc2s1)c1ccc2c(c1)S(=O)(=O)c1ccccc1C2=O`, for which the inhibition is 28.5% (inactive). Turning to `O=C(c1ccc(Br)o1)N1CCN(C/C=C/c2ccccc2)CC1`, the inhibition was 2.12% (inactive). As to `C/C(=N\NC(=S)NCc1ccccc1)c1ccc(C(C)(C)C)cc1`, the inhibition is 9.19% (inactive). With `C/C(CCC(=O)O)=N/Nc1ccc([N+](=O)[O-])cc1[N+](=O)[O-]`, the inhibition is 5.85% (inactive). Under `CN1CCN(C2=C(NS(=O)(=O)c3ccccc3)C(=O)c3ccccc3C2=O)CC1` stands -3.21% (inactive); under `NC(=O)C1CCN(C2OC(=O)c3ccccc32)CC1` (stereo unspecified), -1.56% (inactive). Under `CN1CCN(C2=C(Cl)C(=O)N(Cc3ccccc3)C2=O)CC1` stands 14.1% (inactive); under `O=C1C(Cl)=C(NCCCN2CCOCC2)C(=O)c2ccccc21`, 3.39% (inactive); under `NC(=O)C1CCN(C2=C(NS(=O)(=O)c3ccc(Cl)cc3)C(=O)c3ccccc3C2=O)CC1`, 10.6% (inactive). As for `CC(C)NC1=C(Cl)C(=O)c2ccccc2C1=O`, the inhibition was 2.61% (inactive).

The values are drawn from PubChem BioAssay AID1117319 (Southern Research Institute, 2015).
